This note sets out measurements from PubChem BioAssay (NCATS).

Each structure is given as a SMILES string. Inconclusive results are not listed. Where a call stands in place of a potency, no number is given. Calls of active or inactive are those of the source. The call rests on the fitted dose curve.
Potency means the concentration at half of the fitted maximal effect.

A short description of the assay: Cytotoxicity counterscreen for inhibitors of SARS-CoV-2 cell entry (AID 1645845). Further: nearly all actives have a fitted effect of over 50% in size. Particulars: cell viability (SARS-CoV-2 entry assay cells); series mostly up to 57.1 µM. The text has this: Assay Provider: Wei Zheng, Ph.D.
National Center for Advancing Translational Sciences, National Institute of Health, Rockville, MD.
SARS-CoV-2 spike protein, within the viral envelope, mediates viral attachment and infection of host cells. The SARS-CoV-2 spike protein specifically binds to the host receptor ACE2 (Angiotensin-converting enzyme 2). This interaction promotes endocytosis of the viral particle, additional events lead to viral-host cell membrane fusion and release of the viral contents, allowing viral replication.
While SARS-CoV-2 requires BSL-3 facilities for live virus work, pseudo-typed partices (PP) that incorporate SARS-CoV-2 spike proteins without replication elements could facilitate studies on viral entry mechanisms in a BSL-2 setting. This PP cell entry assay could also enable screening of small molecule compound libraries in BSL-2 setting to identify inhibitors of SARS-CoV-2 cell entry. To eliminate false positive compounds, ATP content cytotoxicity assay was screened in the same cell line.
SEQUENCE No. (e.g., 1, 2, 3, etc.); […] (e.g., Cells, Incubation, Reagent, etc.); VALUE and DESCRIPTION.
1. Cells. Seed 1500 HEK293-ACE2 cells (Expi293F with stable expression of human ACE2) in 2 uL/well media (DMEM, 10% FBS, 1x L-glutamine, 1x Pen/Strep, 1 ug/ml puromycin) in white 1536-well assay plates (Greiner #782073).
2. Incubation. Incubate at 37 C with 5% CO2 overnight (~16 h).
3. Compounds. Dispense 23 nL/well compounds in DMSO via pin transfer.
4. Incubation. Incubate for 1 h at 37C 5% CO2.
5. Reagent. Dispense 2 uL/well of media (DMEM, 10% FBS, 1x L-glutamine, 1x Pen/Strep, 1 ug/ml puromycin).
6. Incubation. Incubate at for 48h at 37C 5% CO2
7. Reagent. Dispense 4 uL/well of ATPLite 1step luminescence assay reagent (PerkinElmer #6016739).
8. Incubation. Incubate for 15 min at room temperature.
9. Detection. Read luminescence signal (Viewlux plate reader, PerkinElmer). Data was normalized with wells containing cells as 100%, and wells without cells (media only control) as 0%.
In general terms: A counterscreen serves to expose hits that act by an unwanted route or on another target.
For `CCc1cccc2c3c([nH]c12)[C@@](CC)(CC(=O)O)OCC3`, the Potency result was “inactive”.

Consider `CCC1OC(=O)[C@H](C)C(=O)[C@H](C)[C@@H](OC2O[C@H](C)C[C@H](N(C)C)[C@H]2O)[C@](C)(OC)C[C@@H](C)C(=O)[C@@H](C)[C@@H]2N(CCCCn3cnc(-c4cccnc4)c3)C(=O)O[C@]12C` (stereo not given in full), for which the Potency result is “inactive”.

`CCC(c1ccccc1)c1noc(CCN(CC)CC)n1` (stereo not given): the Potency result was “inactive”. The result for `Cc1c(Cl)c(C)[n+]([O-])c(Cl)c1-c1noc(-c2cc(O)c(O)c([N+](=O)[O-])c2)n1` reads “inactive”. The result for `Nc1c(Br)cc(Br)cc1CNC1CCC(O)CC1` (stereo not given) reads “inactive”; that for `C[C@@H]1COCCN1c1cc(=O)n2c(n1)N(Cc1cncc(Cl)c1)[C@H](C(F)(F)F)CC2`, “inactive”. In the case of `CN[C@@H](C)C(=O)N[C@H](C(=O)N1CCC[C@H]1C(=O)Nc1sc(-c2ncco2)nc1-c1ccccc1)C1CCCCC1` it was “inactive”; in that of `COC(=O)N(CC(=O)O)Cc1cccc(OCc2nc(-c3ccc(Cl)cc3)oc2C)c1`, “inactive”. Consider `Cc1c[nH]c2nc(Nc3ccc(N4CCN(C)CC4)c(F)c3)nc(-c3cccc(CC#N)c3)c12`, for which the Potency was 8.91 µM (active). The result for `COc1ccc(-c2c(C)nn3c(NCCN4CCOCC4)cc(C)nc23)cc1OC` reads “inactive”; that for `COC[C@H]1OC(=O)c2coc3c2[C@@]1(C)C1=C(C3=O)[C@@H]2CC[C@H](O)[C@@]2(C)C[C@H]1OC(C)=O`, “inactive”; that for `OCc1cc(C(O)CNCCCCCCOCCOCc2c(Cl)cccc2Cl)ccc1O` (stereo not given), “inactive”. In the case of `C#C[C@]1(O)CC[C@H]2[C@@H]3CCC4=C/C(=N/O)CC[C@@H]4[C@H]3CC[C@@]21CC` it was “inactive”; in that of `C=CCCCCCCCCC(=O)O[C@H]1CC[C@H]2[C@@H]3CCC4=CC(=O)C=C[C@]4(C)[C@H]3CC[C@]12C`, “inactive”; in that of `COc1ccc2c(c1)CC[C@@H]1[C@@H]2CC[C@]2(C)[C@@H](NCCCCCCN3C(=O)C=CC3=O)CC[C@@H]12`, “inactive”. For `COc1ccc2c(c1)OC(C)(C)C(c1ccccc1)C2c1ccc(OCCN2CCCC2)cc1` (stereo not given), the Potency result is “inactive”. The result for `CN(Cc1ccccc1)C(=O)[C@H](NC(=O)c1cc2cc(NC(=O)c3ccccc3-c3ccc(C(F)(F)F)cc3)ccc2n1C)c1ccccc1` reads “inactive”.

For the compound `CCOc1nc2cccc(C(=O)O)c2n1Cc1ccc(-c2ccccc2-c2noc(=O)[nH]2)cc1`, the Potency result was “inactive”. In the case of `CC1(C)[C@@H](O[C@H]2O[C@H](C(=O)O)[C@@H](O)[C@H](O)[C@H]2O[C@@H]2O[C@H](C(=O)O)[C@@H](O)[C@H](O)[C@H]2O)CC[C@]2(C)[C@H]3C(=O)C=C4[C@@H]5C[C@@](C)(C(=O)O)CC[C@]5(C)CC[C@@]4(C)[C@]3(C)CC[C@@H]12` it was “inactive”.

In the case of `Cc1cc(-c2ccc(N=Nc3c(S(=O)(=O)O)cc4cc(S(=O)(=O)O)cc(N)c4c3O)c(C)c2)ccc1N=Nc1c(S(=O)(=O)O)cc2cc(S(=O)(=O)O)cc(N)c2c1O`, the Potency entry was “inactive”.

As to `C=C(C)[C@@H]1CCC(C)=C[C@H]1c1c(O)cc(CCCCC)cc1O`, the Potency entry was “inactive”.

With `CC(=O)OCC(=O)[C@@]1(O)CC[C@H]2[C@@H]3C[C@H](C)C4=CC(=O)C=C[C@]4(C)[C@H]3[C@@H](O)C[C@@]21C`, the Potency result was “inactive”. Consider `O=C(O)CC(O)CC(O)/C=C/c1c(C2CC2)nc2ccccc2c1-c1ccc(F)cc1` (stereo not given), for which the Potency entry was “inactive”.

In the case of `Cc1cc(C)c(CNC(=O)c2cc(-c3ccc(CN4CCOCC4)cc3)cc3c2cnn3C2CCCC2)c(=O)[nH]1`, the Potency entry was “inactive”. Take `CCC(O)c1ccccc1` (stereo not given): the Potency entry was “inactive”. In the case of `CC1(C)S[C@@H]2[C@H](NC(=O)C(C(=O)O)c3ccsc3)C(=O)N2[C@H]1C(=O)O` (stereo not given in full) it was “inactive”. Turning to `CN[C@@H](C)C(=O)N[C@@H]1C(=O)N(Cc2c(C)ccc3ccccc23)c2ccc(C#N)cc2N(C(C)=O)[C@H]1C`, the Potency entry is “inactive”. Turning to `CC(C)(C)C(=O)OCOC(=O)[C@@H]1N2C(=O)[C@@H](N=CN3CCCCCC3)[C@H]2SC1(C)C`, the Potency entry is “inactive”. The result for `CN1C(=O)[C@]23C[C@H]4C(C)(C)[C@]5(CNc6c5ccc5c6OC=CC(C)(C)O5)C[C@@]41CN2CC[C@@]3(C)O` reads “inactive”; that for `Cc1[nH]c(/C=C2\C(=O)Nc3ccc(F)cc32)c(C)c1C(=O)NCCN1CCCC1`, “inactive”.

Regarding `Cn1cncc1C(N)(c1ccc(Cl)cc1)c1ccc2c(c1)c(-c1cccc(Cl)c1)cc(=O)n2C` (stereo not given), the Potency is 8.91 µM (active). The result for `O=C(O)c1ccc(CCCc2ccc(OCCc3ccc(F)cc3)cc2)o1` reads “inactive”; that for `Clc1cc2c(NC3CCCC3)nnc(-c3ccncc3)c2cc1Cl`, “inactive”. As for `NCCCC(N)C(=O)O` (stereo not given), the Potency entry is “inactive”. On to `CC[N+](CC)(CC)CCC(O)(c1ccccc1)C1CCCCC1` (stereo not given), for which the Potency result is “inactive”. For `COc1ccc2c(O[C@H]3CC4C(=O)N(C)CCCC/C=C\[C@@H]5C[C@@]5(C(=O)NS(=O)(=O)C5CC5)NC(=O)[C@@H]4C3)cc(-c3nc(C(C)C)cs3)nc2c1C` (stereo not given in full), the Potency entry was “inactive”. In the case of `C=C[C@H]1CN2CC[C@H]1C[C@H]2[C@H](O)c1ccnc2ccccc12` it was “inactive”; in that of `CC(=O)[C@@]1(O)CC[C@H]2[C@@H]3CCC4=CC(=O)CC[C@@H]4[C@H]3CC[C@@]21C`, “inactive”. As for `CCCCC(C)(O)CC=C[C@H]1[C@H](O)CC(=O)[C@H]1CCCCCCC(=O)OC` (stereo not given in full), the Potency result was “inactive”. Regarding `NC(=O)C1CCCN1C(=O)C(Cc1cnc[nH]1)NC(=O)C1CCC(=O)N1` (stereo not given), the Potency entry was “inactive”.
